PubChem BioAssay (NCI)
The panel holds about 79,000 compounds, 15% with a hit somewhere; the sample as a whole holds those more often. A number with no mark means an inactive call. Calls of active or inactive are those of the source. Rule as the data show it: active = growth inhibition above about 70%; inactive = the rest.

Assays:
[1] = NCI Yeast Anticancer Drug Screen. Data for the rad52 strain (AID 147);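 also: 0% = growth of vehicle-treated control cultures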; conditions: S. cerevisiae rad52 mutant growth inhibition, hits give high values
Procedure, shortened: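 Here a repair-compromised yeast strain receives each compound; its growth is then quantified and normalised to vehicle-only controls.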

[2] = NCI Yeast Anticancer Drug Screen. Data for the wt1 strain (AID 149);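 also: 0% = growth of vehicle-treated wt1 cultures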; conditions: S. cerevisiae wt1 strain (SPY 50644) growth inhibition, hits give high values
Procedure, shortened: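 Measured: growth of wt1 yeast under compound versus vehicle treatment, reported as inhibition.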

[3] = NCI Yeast Anticancer Drug Screen. Data for the rad50EPP+ strain (AID 151);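 also: 0% = growth of vehicle-treated control cultures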; conditions: S. cerevisiae rad50 mutant strain, hits give high values
Procedure, shortened: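 Read-out is yeast growth inhibition relative to vehicle; cells used were the rad50EPP+ strain.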

[4] = NCI Yeast Anticancer Drug Screen. Data for the mgt1 strain (AID 153); conditions: S. cerevisiae mgt1 mutant growth inhibition, hits give high values
Procedure, shortened: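 Measured: inhibition of mgt1 yeast growth by compound, normalized to vehicle-treated cultures.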

[5] = NCI Yeast Anticancer Drug Screen. Data for the rad50 strain (AID 155);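 also: 0% = growth of vehicle-only cultures of the same strain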; conditions: S. cerevisiae rad50 strain growth inhibition, hits give high values
Procedure, shortened: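 Growth of the mutant yeast was measured after compound exposure and referenced to vehicle-treated cultures.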

[6] = NCI Yeast Anticancer Drug Screen. Data for the mec2-1 strain (AID 157); conditions: S. cerevisiae mec2-1 strain, hits give high values
Procedure, shortened: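 Using mec2-1 yeast: add compound, measure growth, express inhibition versus vehicle-treated cultures.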

[7] = NCI Yeast Anticancer Drug Screen. Data for the rad14 strain (AID 159);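 also: 0% = growth of vehicle-treated control cultures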; conditions: S. cerevisiae rad14 strain growth inhibition, hits give high values
Procedure, shortened: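 Here, inhibition of yeast growth was measured after compound exposure, using a strain with a genetic defect in DNA damage repair and vehicle-treated cultures as the reference.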

[8] = NCI Yeast Anticancer Drug Screen. Data for the sgs1 mgt1 strain (AID 161);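 also: 0% = growth of cultures given vehicle only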; conditions: S. cerevisiae sgs1 mgt1 strain, hits give high values
Procedure, shortened: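 Growth of a repair-deficient yeast mutant was monitored after compound treatment and expressed as inhibition relative to vehicle-treated cultures.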

[9] = NCI Yeast Anticancer Drug Screen. Data for the CLN2oe strain (AID 163);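 also: 0% = growth of vehicle-only control cultures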; conditions: S. cerevisiae CLN2oe strain, hits give high values
Procedure, shortened: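 Whole-cell yeast growth assay. A strain engineered for altered cell-cycle control received compound, and inhibition relative to vehicle-treated cultures was recorded.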

[10] = NCI Yeast Anticancer Drug Screen. Data for the cln2 rad14 strain (AID 165);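 also: 0% = growth equal to vehicle treated cultures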; conditions: S. cerevisiae cln2 rad14 strain, hits give high values
Procedure, shortened: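 Yeast strain cln2 rad14, bearing defects in cell cycle control and DNA repair, serves as the test system; values reflect growth inhibition compared with vehicle.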

[11] = NCI Yeast Anticancer Drug Screen. Data for the bub3 strain (AID 167); conditions: S. cerevisiae bub3 mutant strain, hits give high values
Procedure, shortened: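 Whole-cell yeast assay. The mutant strain was incubated with compounds, and growth inhibition was determined by comparison with vehicle-treated cells.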

[12] = NCI Yeast Anticancer Drug Screen. Data for the wt2 strain (AID 169);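 also: 0% = growth of vehicle-treated yeast cultures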; conditions: S. cerevisiae wt2 strain growth inhibition, hits give high values
Procedure, shortened: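 Treated yeast vs. vehicle-treated yeast: growth inhibition determined.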

[13] = NCI Yeast Anticancer Drug Screen. Data for the mlh1 strain (AID 171);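 also: 0% = growth of vehicle-treated control cultures of the same strain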; conditions: S. cerevisiae mlh1 strain growth inhibition, hits give high values
Procedure, shortened: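 A yeast strain with a defined genetic lesion serves as the test organism. Cultures receive compound or vehicle, and growth is measured.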

[14] = NCI Yeast Anticancer Drug Screen. Data for the sgs1 strain (AID 173);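 also: 0% = growth of vehicle-only control cultures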; conditions: S. cerevisiae sgs1 mutant, hits give high values
Procedure, shortened: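 A genetically defined yeast mutant is incubated with the test compound, and its growth is compared to that of the same strain given vehicle.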

[15] = NCI Yeast Anticancer Drug Screen. Data for the mlh1 rad18 strain (AID 175); conditions: S. cerevisiae mlh1 rad18 strain growth inhibition, hits give high values
Procedure, shortened: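 Steps: expose repair-defective yeast to compound; measure growth; express inhibition against vehicle-treated controls.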

[16] = NCI Yeast Anticancer Drug Screen. Data for the rad18 strain (AID 177); conditions: S. cerevisiae rad18 mutant growth inhibition, hits give high values
Procedure, shortened: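 Measured value is growth inhibition of a yeast strain bearing a DNA repair alteration, referenced to vehicle-treated cells.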

[17] = at 5.0 µM (retest, dose inferred, filed as 0.5)
[18] = at 50.0 µM (retest, dose inferred, filed as 5.0)

SMILES: CCN(CC)CC(=O)c1ccc2cc(Cl)c3ccccc3c2c1
- growth inhibition ([1]; at 1.2 µM): 14%
- growth inhibition ([1]; at 3.7 µM): 30%
- growth inhibition ([1]; at 11.0 µM): 99% (active)
- growth inhibition ([1]; at 33.0 µM): 98% (active)
- growth inhibition ([1]; at 100.0 µM): 98% (active)
- growth inhibition ([2]; at 1.2 µM): 6%
- growth inhibition ([2]; at 3.7 µM): 17%
- growth inhibition ([2]; at 11.0 µM): 99% (active)
- growth inhibition ([2]; at 33.0 µM): 98% (active)
- growth inhibition ([2]; at 100.0 µM): 98% (active)
- growth inhibition ([3]; at 1.2 µM): 68%
- growth inhibition ([3]; at 3.7 µM): 85% (active)
- growth inhibition ([3]; at 11.0 µM): 98% (active)
- growth inhibition ([3]; at 33.0 µM): 98% (active)
- growth inhibition ([3]; at 100.0 µM): 98% (active)
- growth inhibition ([4]; at 1.2 µM): 0%
- growth inhibition ([4]; at 3.7 µM): 13%
- growth inhibition ([4]; at 11.0 µM): 99% (active)
- growth inhibition ([4]; at 33.0 µM): 99% (active)
- growth inhibition ([4]; at 100.0 µM): 99% (active)
- growth inhibition ([5]; at 1.2 µM): 9%
- growth inhibition ([5]; at 3.7 µM): 18%
- growth inhibition [5, 17]: 26%
- growth inhibition ([5]; at 11.0 µM): 98% (active)
- growth inhibition ([5]; at 33.0 µM): 98% (active)
- growth inhibition [5, 18]: 98% (active)
- growth inhibition ([5]; at 50.0 µM): 99% (active)
- growth inhibition ([5]; at 100.0 µM): 98% (active)
- growth inhibition ([6]; at 1.2 µM): 12%
- growth inhibition ([6]; at 3.7 µM): 24%
- growth inhibition [6, 17]: 26%
- growth inhibition ([6]; at 11.0 µM): 99% (active)
- growth inhibition ([6]; at 33.0 µM): 99% (active)
- growth inhibition [6, 18]: 99% (active)
- growth inhibition ([6]; at 50.0 µM): 99.2% (active)
- growth inhibition ([6]; at 100.0 µM): 99% (active)
- growth inhibition ([7]; at 1.2 µM): 6%
- growth inhibition ([7]; at 3.7 µM): 13%
- growth inhibition ([7]; at 11.0 µM): 99% (active)
- growth inhibition ([7]; at 33.0 µM): 99% (active)
- growth inhibition ([7]; at 100.0 µM): 99% (active)
- growth inhibition [8, 17]: 42%
- growth inhibition [8, 18]: 99% (active)
- growth inhibition ([8]; at 50.0 µM): 99.2% (active)
- growth inhibition ([9]; at 1.2 µM): 8%
- growth inhibition ([9]; at 3.7 µM): 11%
- growth inhibition ([9]; at 11.0 µM): 99% (active)
- growth inhibition ([9]; at 33.0 µM): 98% (active)
- growth inhibition ([9]; at 100.0 µM): 99% (active)
- growth inhibition [10, 17]: 6%
- growth inhibition [10, 18]: 99% (active)
- growth inhibition ([10]; at 50.0 µM): 99.2% (active)
- growth inhibition ([11]; at 1.2 µM): -4%
- growth inhibition ([11]; at 3.7 µM): 3%
- growth inhibition [11, 17]: 10%
- growth inhibition ([11]; at 11.0 µM): 98% (active)
- growth inhibition ([11]; at 33.0 µM): 98% (active)
- growth inhibition [11, 18]: 98% (active)
- growth inhibition ([11]; at 50.0 µM): 99.2% (active)
- growth inhibition ([11]; at 100.0 µM): 98% (active)
- growth inhibition ([12]; at 1.2 µM): 7%
- growth inhibition ([12]; at 3.7 µM): 24%
- growth inhibition ([12]; at 11.0 µM): 99% (active)
- growth inhibition ([12]; at 33.0 µM): 98% (active)
- growth inhibition ([12]; at 100.0 µM): 98% (active)
- growth inhibition ([13]; at 1.2 µM): 12%
- growth inhibition ([13]; at 3.7 µM): 23%
- growth inhibition ([13]; at 11.0 µM): 99% (active)
- growth inhibition ([13]; at 33.0 µM): 99% (active)
- growth inhibition ([13]; at 100.0 µM): 98% (active)
- growth inhibition ([14]; at 1.2 µM): 25%
- growth inhibition ([14]; at 3.7 µM): 53%
- growth inhibition ([14]; at 11.0 µM): 99% (active)
- growth inhibition ([14]; at 33.0 µM): 98% (active)
- growth inhibition ([14]; at 100.0 µM): 98% (active)
- growth inhibition [15, 17]: 48%
- growth inhibition [15, 18]: 98% (active)
- growth inhibition ([15]; at 50.0 µM): 99.2% (active)
- growth inhibition ([16]; at 1.2 µM): 20%
- growth inhibition ([16]; at 3.7 µM): 42%
- growth inhibition ([16]; at 11.0 µM): 99% (active)
- growth inhibition ([16]; at 33.0 µM): 98% (active)
- growth inhibition ([16]; at 100.0 µM): 98% (active)
